Read-outs that look alike come from different tables or passages of the source.
Legend:
Parameters in all cases: species or system human, MV4-11 + K-562 + COLO205 + SK-N-BE2 + OVCAR-8
[1] = tested on: CDK12; settings: read-out: apparent Kd; compound concentrations: 100 nM and 1000 nM (sheet 'Samples'), CATDS: 0.16242687072241299; n = 1
[2] = tested on: CDK13; settings: read-out: apparent Kd; compound concentrations: 100 nM and 1000 nM (sheet 'Samples'), CATDS: 0.16446533875215399; n = 1
[3] = tested on: MAPK10; settings: read-out: apparent Kd, compound concentrations: 100 nM and 1000 nM (sheet 'Samples'), n = 1
[4] = tested on: MAPK8; settings: read-out: apparent Kd; compound concentrations: 100 nM and 1000 nM (sheet 'Samples'), CATDS: 0.17846593111563799; n = 1
[5] = tested on: MAPK9; settings: read-out: apparent Kd, compound concentrations: 100 nM and 1000 nM (sheet 'Samples'), n = 1
[6] = tested on: CDK16; settings: read-out: apparent Kd, n = 1
[7] = tested on: CDKL5; settings: read-out: apparent Kd, n = 1
[8] = tested on: GSK3A; settings: read-out: apparent Kd, n = 1
[9] = tested on: GSK3B; settings: read-out: apparent Kd, n = 1
[10] = tested on: CDK2; settings: read-out: apparent Kd; compound concentrations:100 nM and 1000 nM (sheet 'Samples'); n = 1
[11] = tested on: FLT3; settings: read-out: apparent Kd; compound concentrations:100 nM and 1000 nM (sheet 'Samples'); n = 1
[12] = tested on: CDC7; settings: read-out: apparent Kd, n = 1
[13] = tested on: CDC42; settings: read-out: apparent Kd; compound concentrations: 100 nM and 1000 nM (sheet 'Samples'), CATDS: 0.115085372614253; n = 1
[14] = tested on: EGFR; settings: read-out: apparent Kd; compound concentrations: 100 nM and 1000 nM (sheet 'Samples'), CATDS: 0.71685181489177596; n = 1
[15] = tested on: ERBB3; settings: read-out: apparent Kd; compound concentrations: 100 nM and 1000 nM (sheet 'Samples'), CATDS: 0.132982955491593; n = 1
[16] = tested on: NNT; settings: read-out: apparent Kd; compound concentrations: 100 nM and 1000 nM (sheet 'Samples'), CATDS: 0.11921325436386; n = 1
[17] = tested on: RAB5C; settings: read-out: apparent Kd; compound concentrations: 100 nM and 1000 nM (sheet 'Samples'), CATDS: 0.157008240219803; n = 1
[18] = tested on: RIPK2; settings: read-out: apparent Kd; compound concentrations: 100 nM and 1000 nM (sheet 'Samples'), CATDS: 0.27482887705752401; n = 1
[19] = tested on: PIK3CD; settings: read-out: apparent Kd; compound concentrations:100 nM and 1000 nM (sheet 'Samples'); n = 1
[20] = tested on: TGFBR1; settings: read-out: apparent Kd; compound concentrations:100 nM and 1000 nM (sheet 'Samples'); n = 1
[21] = tested on: CDK17; settings: read-out: apparent Kd; compound concentrations: 100 nM and 1000 nM (sheet 'Samples'), CATDS: 0.129072520880324; n = 1
[22] = tested on: CDK9; settings: read-out: apparent Kd; compound concentrations: 100 nM and 1000 nM (sheet 'Samples'), CATDS: 8.2181630461084801E-2; n = 1
[23] = tested on: DYRK1A; settings: read-out: apparent Kd, compound concentrations: 100 nM and 1000 nM (sheet 'Samples'), n = 1
[24] = tested on: SMG1; settings: read-out: apparent Kd; compound concentrations: 100 nM and 1000 nM (sheet 'Samples'), CATDS: 7.6423635677126206E-2; n = 1
[25] = tested on: MAPK14; settings: read-out: apparent Kd; compound concentrations: 100 nM and 1000 nM (sheet 'Samples'), CATDS: 0.62465881952288804; n = 1
[26] = tested on: MAPKAPK2; settings: read-out: apparent Kd; compound concentrations: 100 nM and 1000 nM (sheet 'Samples'), CATDS: 0.37042886154437599; n = 1
[27] = tested on: CLK1; settings: read-out: apparent Kd; compound concentrations: 100 nM and 1000 nM (sheet 'Samples'), CATDS: 0.17433508542258599; n = 1
[28] = tested on: CLK4; settings: read-out: apparent Kd; compound concentrations: 100 nM and 1000 nM (sheet 'Samples'), CATDS: 0.16932447657893401; n = 1
[29] = tested on: CSNK2A1;CSNK2A3; settings: read-out: apparent Kd; compound concentrations: 100 nM and 1000 nM (sheet 'Samples'), CATDS: 0.234359592666399; n = 1
[30] = tested on: CSNK2A2; settings: read-out: apparent Kd; compound concentrations: 100 nM and 1000 nM (sheet 'Samples'), CATDS: 0.363288777813424; n = 1
[31] = compound concentrations:100 nM and 1000 nM (sheet 'Samples')

## CN(C)C/C=C/C(=O)Nc1ccc(C(=O)N2CCC[C@@H](Nc3ncc(Cl)c(-c4c[nH]c5ccccc45)n3)C2)cc1 [THZ531]
[1]
  potency estimated from few doses: 1800 nM
[2]
  potency estimated from few doses: 1740 nM
[3]; CATDS: 0.33495043269217101
  potency estimated from few doses: 434 nM
[4]
  potency estimated from few doses: 1410 nM
[5]; CATDS: 0.23956411042419101
  potency estimated from few doses: 760 nM

## CN(C)CCCC(=O)Nc1n[nH]c2nnc(-c3ccccc3)cc12.Cl [SB-627772-A]
[6]; [31]
  potency estimated from few doses: 1840 nM
[7]; [31]
  potency estimated from few doses: 4.6 nM
[8]; [31]
  potency estimated from few doses: 6.15 nM
[9]; [31]
  potency estimated from few doses: 17.1 nM

## O=C(Nc1n[nH]c2cc(-c3ccoc3)ccc12)C1CC1 [SB-738481]
[10]
  potency estimated from few doses: 1470 nM
[7]; [31]
  potency estimated from few doses: 1100 nM
[11]
  potency estimated from few doses: 884 nM

## NS(=O)(=O)c1cccc(-c2ccc3ncc(N4CCOCC4)nc3c2)c1 [GSK1535721A]
[12]; compound concentrations: 100 nM and 1000 nM (sheet 'Samples'), CATDS: 1
  potency estimated from few doses: 1940 nM

## CN(C)c1cc2c(Nc3ccc4nc(Cc5ccccc5)[nH]c4c3)ncnc2cn1 [GW301888X]
[13]
  potency estimated from few doses: 1800 nM
[14]
  potency estimated from few doses: 19.1 nM
[15]
  potency estimated from few doses: 1030 nM
[16]
  potency estimated from few doses: 1550 nM
[17]
  potency estimated from few doses: 599 nM
[18]
  potency estimated from few doses: 133 nM

## c1ccc(-c2cc(-c3c[nH]nc3-c3ccccn3)ccn2)cc1 [GW576604X]
[12]; [31]
  potency estimated from few doses: 1870 nM
[19]
  potency estimated from few doses: 128 nM
[20]
  potency estimated from few doses: 629 nM

## CCN1CCC(C(=O)Nc2n[nH]c3nnc(-c4cccc(F)c4F)cc23)CC1.Cl [SB-686709-A]
[6]; compound concentrations: 100 nM and 1000 nM (sheet 'Samples'), CATDS: 0.11637141533409
  potency estimated from few doses: 199 nM
[21]
  potency estimated from few doses: 132 nM
[22]
  potency estimated from few doses: 1050 nM
[7]; compound concentrations: 100 nM and 1000 nM (sheet 'Samples'), CATDS: 0.15820279930109701
  potency estimated from few doses: 60.5 nM
[23]; CATDS: 8.3758685626984103E-2
  potency estimated from few doses: 937 nM
[8]; compound concentrations: 100 nM and 1000 nM (sheet 'Samples'), CATDS: 0.64867635498298803
  potency estimated from few doses: 0.589 nM
[9]; compound concentrations: 100 nM and 1000 nM (sheet 'Samples'), CATDS: 0.38395769159981902
  potency estimated from few doses: 1.75 nM
[24]
  potency estimated from few doses: 1680 nM

## Cl.Cn1c(=O)c(Oc2ccc(F)cc2F)cc2cnc(N[C@H]3CCOC3)nc21 [RO3311017-001]
[7]; compound concentrations: 100 nM and 1000 nM (sheet 'Samples'), CATDS: 0.14258501509608601
  potency estimated from few doses: 1540 nM
[3]; CATDS: 0.149195814483779
  potency estimated from few doses: 1260 nM
[25]
  potency estimated from few doses: 19.2 nM
[5]; CATDS: 0.14319279027503101
  potency estimated from few doses: 1510 nM
[26]
  potency estimated from few doses: 54.5 nM

## CCOc1ccccc1CCNC1=NC(=O)/C(=C/c2ccc3ncccc3c2)S1 [RO4503314-000]
[27]
  potency estimated from few doses: 469 nM
[28]
  potency estimated from few doses: 505 nM
[29]
  potency estimated from few doses: 246 nM
[30]
  potency estimated from few doses: 118 nM
[23]; CATDS: 0.15776551091334201
  potency estimated from few doses: 615 nM
